# Bioassay records from PubChem BioAssay.
# An excerpt weighted towards active compounds, which were near 2.3% of everything screened.
# M1 PAM: potentiates human M1 receptor response to acetylcholine | activation, % at 3 µM | CHO-K1 hM1, Fluo-8 calcium fluorescence, ACh EC20; 0% = ACh EC20, 100% = maximal ACh | 360,000 compounds, 0.088% hits; in the data active = activation above about 19%, passing the limit was not always enough
# Target sequence (P11229 whole entry, looked up): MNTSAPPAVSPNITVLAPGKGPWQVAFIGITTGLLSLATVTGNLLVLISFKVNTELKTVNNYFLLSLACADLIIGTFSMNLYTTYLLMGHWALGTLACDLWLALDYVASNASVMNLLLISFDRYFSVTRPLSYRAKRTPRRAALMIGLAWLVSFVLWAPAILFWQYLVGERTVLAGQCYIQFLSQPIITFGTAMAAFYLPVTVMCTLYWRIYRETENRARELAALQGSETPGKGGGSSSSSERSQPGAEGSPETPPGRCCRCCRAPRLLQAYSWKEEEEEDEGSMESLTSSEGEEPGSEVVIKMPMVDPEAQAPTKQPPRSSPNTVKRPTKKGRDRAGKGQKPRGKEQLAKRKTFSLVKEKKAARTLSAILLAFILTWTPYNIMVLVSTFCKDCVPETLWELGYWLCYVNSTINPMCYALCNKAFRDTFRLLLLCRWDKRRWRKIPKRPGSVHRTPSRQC
# CHO-K1 Ca antag: counter-screen for M1 antagonists: effect in parental CHO-K1 cells | ATP-induced calcium, Fluo-8 fluorescence | 360,000 compounds, 0.6% hits | inhibition, % at 3 µM;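 active = inhibition above a per-plate cutoff, the plate's mean sample inhibition plus 3 SD, cut at about 24% in these data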
# CHRM1 antagonist: human CHRM1 antagonism; 360,000 compounds, 1.3% hits; CHO-K1 hM1, Fluo-8 calcium fluorescence, ACh EC80 antagonist; inhibition, % at 3 µM;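 active = percent inhibition above its own plate's cutoff, namely the mean of that plate's compound wells plus 3 SD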;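 note: peak over basal fluorescence ratio during 140 s after agonist addition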
# M1 ag: activates human CHRM1 receptor; 360,000 compounds, 0.33% hits; P11229; activation, % at 3 µM; AID 588814; CHO-K1 hM1, Fluo-8 calcium fluorescence, agonist mode; 0% DMSO, 100% acetylcholine EC100;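 active = activation above the run's mean compound activation plus 3 SD, cut at about 16% in these data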;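 note: peak over basal fluorescence ratio within a 140 s kinetic read after compound addition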
# CHO-K1 Ca ag: nonselective activator or artifact in parental CHO-K1 cells; activation, % at 3 µM; AID 602248; Fluo-8 calcium fluorescence; scaled to maximal ATP response, vehicle zero; 360,000 compounds, 0.48% hits; in the data active = activation above about 15%;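 note: untransfected CHO-K1 host cells lacking M1 receptor as counterscreen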
# CHO-K1 Ca PAM: M1 PAM counterscreen hit in parental CHO-K1 cells; ATP EC20, Fluo-8 calcium fluorescence; 0% at ATP EC20, 100% at ATP max; activation, % at 3 µM; 360,000 compounds, 0.02% hits; AID 602247;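 active = activation above the run cutoff, the mean activation of all test compounds plus 3 SD, cut at about 40% in these data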;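 note: peak over basal fluorescence ratio in a 140 s read after ATP addition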
# Numbers stand for hits; i = inactive; ! = not active in a repeat.
SMILES,M1 PAM,CHO-K1 Ca antag,CHRM1 antagonist,M1 ag,CHO-K1 Ca ag,CHO-K1 Ca PAM
O=C(C[C@@H]1C/C=C\CCC(=O)O[C@H](c2ccccc2)CNC1=O)N[C@H](CO)Cc1ccccc1,i,i,i,18,i,i
CC(N)(C(=O)O)c1cccc(OCc2cccc(Cl)c2)c1 (centres undefined),i,i,i,i,i,i
Cc1ccc(C(=O)Nc2cccc(C(=O)N/N=C/c3ccc(F)cc3)c2)cc1,i,i,i,i,i,i
Cc1ccc(NS(=O)(=O)c2ccc3c(c2)CCC(=O)N3)cc1,i,i,i,i,i,i
O=C(Cc1ccc(Cl)cc1)OCC(=O)N1CCCCCC1,i,i,i,i,i,i
O=C(Cn1cnc2ccccc21)N1CCc2ccccc21,i,28,i,i,i,i
O=C(C[C@H]1C[C@@H]2c3cc(NS(=O)(=O)c4ccccc4)ccc3O[C@@H]2[C@H](CO)O1)N1CCOCC1,i,i,i,i,i,i
CC1(c2ccc(OC(F)F)cc2)NC(=O)N(CC(=O)Nc2ccc(F)cc2)C1=O (centres undefined),i,i,i,28.8,24.7,i
O=C(O)CN1C(=O)c2cccc(Oc3ccc(Cl)cc3)c2C1=O,i,30,i,i,i,i
COc1ccccc1Nc1ncc(C(=O)N2CCN(Cc3ccc(OC)c(OC)c3OC)CC2)c2ccccc12,i,i,i,i,i,i
CC(C)[C@H]1COCCS(=O)(=O)N1Cc1ccccc1-c1ccc(C(C)(C)C)cc1,i,i,i,i,i,i
COc1ccc(C(CC(=O)O)c2ccc3c(c2)OCO3)cc1 (centres undefined),i,i,i,i,i,i
c1cnc(N2CC[N+]3(CCCC3)CC2)nc1,i,i,33.4,i,i,i
CSc1ncccc1C(=O)OCC(=O)Nc1cccc(S(=O)(=O)N2CCOCC2)c1,i,i,i,i,i,i
CCN1CCCC(Sc2nc3c([nH]2)c(=S)n(C)c(=O)n3C)C1 (centres undefined),i,i,i,i,16,i
CCOC(=O)N1CCC(NC(=O)c2cc(C(=O)Nc3ccc(F)cc3F)ccc2CO)CC1,i,28.5,i,i,i,i
CCOC(=O)C1=CN(Cc2ccco2)S(=O)(=O)NC1c1ccc(F)c(Cl)c1 (centres undefined),i,i,i,i,i,i
Cc1ccccc1OCC(=O)OCC(=O)NC1CC1,i,i,i,i,i,i
COc1ccc(NS(=O)(=O)c2ccc(N3CCCCC3)c(N)c2)cc1,i,i,36,i,i,i
Oc1ccccc1C1=NC(c2ccccc2)NC(c2ccccc2)C1 (centres undefined),i,26,i,i,i,i
N#Cc1c(C(F)(F)F)cc(-c2ccco2)nc1SCc1ccccn1,i,i,i,i,18,i
CSc1nc(N)c2cn[nH]c2n1,i,i,i,i,i,i
O=C(Nc1ccccc1C(=O)NC1CC1)c1ccccc1F,i,i,i,i,i,i
Cc1cc(/C=C2/NC(=O)NC2=O)c(C)n1-c1ccccn1,i,i,i,i,i,i
O=C(NCc1ccccn1)C1CCCN(S(=O)(=O)c2cc(Cl)ccc2Cl)C1 (centres undefined),i,i,i,i,i,i
SMILES,M1 PAM,CHO-K1 Ca antag,CHRM1 antagonist,M1 ag,CHO-K1 Ca ag,CHO-K1 Ca PAM
OC1c2cc(Br)ccc2N=C2CCCCCN21 (centres undefined),i,i,78,i,i,i
CC(C(=O)c1ccc(-c2ccccc2)cc1)[n+]1ccccc1 (centres undefined),i,i,i,i,i,i
CC1(c2ccccc2Cl)NC(=O)N(CC(=O)NCc2ccc3c(c2)OCO3)C1=O (centres undefined),29,i,i,i,i,i
O=C(O)c1ccccc1-c1c2cc(I)c(=O)c(I)c-2oc2c(I)c(O)c(I)cc12,i,70.5,78.0!,278.8,189.6,i
CCC1CCCCN1Cc1ccc(CNC(=O)CCc2nnc3ccc(N4CCCCC4)nn23)o1 (centres undefined),i,i,43,i,i,i
COC(=O)c1ccc(CN2CCN(C3CCCC3)C(CCO)C2)cc1 (centres undefined),i,i,91.6,i,i,i
COc1cccc(N/C(N)=N/c2nc(C(F)(F)F)cc(=O)[nH]2)c1,i,i,i,i,17.9,i
NC(=O)COC(=O)C1c2ccccc2Oc2ccccc21,i,i,i,i,i,i
C=CCNC(=S)NNC(=O)c1cccn(Cc2cccc(Cl)c2)c1=O,i,i,21.2,i,i,i
O=C(CCN1CCN(Cc2ccccc2)CC1)NNC(=O)c1ccc(Cl)c(Cl)c1,i,i,i,i,i,i
COc1ccc(NC(=O)C2(c3ccccc3)CCCC2)cc1,i,i,i,i,i,i
CC(C)(C)NC(=O)CN(C(=O)CNS(=O)(=O)c1ccc(Cl)cc1)c1ccc2c(c1)OCCO2,i,i,i,i,i,i
Cc1ccc(S(=O)(=O)N2CCC(C(=O)O)CC2)cc1C(=O)O,i,i,i,i,i,i
CCN1C(=O)/C(=C/N2CC(C)CC(C)C2)SC1=S (centres undefined),i,i,i,i,i,i
COc1cccc(CN2CCSCC2)c1OC,i,25.3,i,i,i,i
Cc1ncc(C[n+]2csc(CCOC(=O)CC34CC5CC(CC(C5)C3)C4)c2C)c(N)n1,i,i,i,i,i,i
CC(C)C1CC(CCN)(c2ccccc2)CCO1 (centres undefined),i,i,74,i,i,i
O=C(O)c1cc2c(cc1Cl)N1CCCCCC1=NS2(=O)=O,i,i,i,i,i,i
COCCNCC(=O)N1c2ccccc2Sc2ccccc21,i,i,90,i,i,i
CC(=O)OC[C@@H]1CN(Cc2ccccc2)C[C@H](n2cnc3c(NC4CCCC4)ncnc32)O1,i,i,i,i,i,i
Cc1c(NC(=O)C(C)OC(=O)Cc2ccc(F)cc2)c(=O)n(-c2ccccc2)n1C (centres undefined),i,24.7,37.5,i,i,i
COc1ccc(Br)c(C(=O)NCC2CCCCC2)c1,i,i,i,i,i,i
Cc1cc(NC(=O)CN2C(=O)NC(C)(c3ccc(OC(F)F)cc3)C2=O)no1 (centres undefined),i,i,i,17.2,i,i
COc1ccc([C@@H]2C[C@H]3[C@@H](CN2S(=O)(=O)c2ccccc2)C(=O)C[C@@H](c2cccc(Cl)c2)N3S(=O)(=O)c2ccc(C)cc2)cc1,i,24,i,i,i,i
CCOC(=O)c1ccccc1NC(=O)CSc1nc2[nH]ncc2c(=O)[nH]1,i,i,34.7,i,i,i
CCOC(=O)c1ccc(NC(=S)N2CCCC(C(=O)OCC)C2)cc1 (centres undefined),i,i,69,76,i,i
O=C(c1[nH]c(C(F)(F)F)nc1-c1ccccc1)N1CCCCC1,i,26,i,i,i,i
